Measurements: PubChem BioAssay (NCI)
About 79,000 compounds went through this panel and 15% of them were active in at least one assay; those are over-represented in the sample as a whole. A number with no mark means an inactive call. Calls of active or inactive are those of the source. Cut-off read from the data, not from the text of the source: active = growth inhibition above about 70%; inactive = the rest.

Test: NCI Yeast Anticancer Drug Screen. Data for the rad18 strain (AID 177)
Conditions: S. cerevisiae rad18 mutant growth inhibition, active compounds read high
Method: Growth inhibition of yeast strains with defined genetic alterations is measured as a screen for potential anti-cancer activity. Selected strains with alterations in DNA damage repair or cell cycle control were exposed to compounds and growth inhibition was measured relative to vehicle treated controls. The strain used in this assay is rad18

SMILES	growth inhibition (at 1.2 µM)	growth inhibition (at 3.7 µM)	growth inhibition (at 11.0 µM)	growth inhibition (at 33.0 µM)	growth inhibition (at 100.0 µM)
CCN(CCCl)c1cc(CN(C)C)cc(NC(=O)c2ccc(C(=O)Nc3cc(CN(C)C)cc(N(CC)CCCl)c3)cc2)c1	3%	57%	85% (active)	90% (active)	97% (active)
N#Cc1cc(N(CCCl)CCCl)c([N+](=O)[O-])cc1[N+](=O)[O-]	64%	82% (active)	89% (active)	95% (active)	95% (active)
CCOC(=O)C1([Se]c2ccccc2)CCCC1=O (stereo not given)	9%	21%	30%	65%	91% (active)
Cc1c([N+](=O)[O-])oc2ccc3ccccc3c12	95% (active)	96% (active)	96% (active)	95% (active)	94% (active)
CSC(=Nc1ccccc1)N(c1ccccc1)c1nc(=[N+](C)C)ss1	4%	34%	93% (active)	98% (active)	98% (active)
CCOC(=O)C1=C(C(=O)OCC)C2(c3ccccc3)N(O1)c1ccccc1C2(C)C (stereo not given)	-4%	-11%	-12%	-4%	68%
CC1CC(Br)C(=O)O1 (stereo not given)	-57%	-50%	-28%	69%	88% (active)
Cc1ccc2nc3sc(=O)sc3nc2c1	29%	56%	99% (active)	98% (active)	97% (active)
